# Measured values published in PubChem BioAssay AID1159580 (chemical genetic matrix, 2015).
# Where “and” joins values, the source holds several entries; their conditions need not be identical. Equal entries are not always repeated. The whole screen tested about 5,500 compounds, of which about 2,000 (36%) were called active. Inconclusive results (about 18%) are left out. Some of the results follow. A number with no mark means an inactive call. No stated cut-off is given here; in the data, active means normalized growth mostly below about 0.91 (no sharp cut-off); inconclusive means no clear call, values can overlap the other calls; inactive means mostly above about 0.92.
# Assay: chemical genetic growth profiling, strain panel (AID 1159580);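 further: tested at 20 µM; growth read once vehicle control cultures reached saturation at 30 °C; 1 = growth at the plate median or of vehicle wells; lower values mean less growth of the strain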
# Details: S. cerevisiae deletion strains, growth OD
compound,measurement,setting,value
C=C(C)[C@H]1Cc2c(ccc3c2O[C@@H]2COc4cc(OC)c(OC)cc4[C@@H]2C3=O)O1,normalized growth,"locus YAL013W, strain DEP1, hits give low values",1.01
same,normalized growth,"locus YAL021C, strain ccr4, hits give low values",0.993
same,normalized growth,"locus YAL026C, strain drs2, hits give low values",0.962
same,normalized growth,"locus YAL030W, strain snc1, hits give low values",0.982
same,normalized growth,"locus YBL061C, strain skt5, hits give low values",0.994
same,normalized growth,"locus YBR009C, strain hhf1, hits give low values",0.892 (active)
same,normalized growth,"locus YBR021W, strain FUR4, hits give low values",0.975
same,normalized growth,"locus YBR023C, strain chs3, hits give low values",0.962
same,normalized growth,"locus YBR171W, strain sec66, hits give low values",0.979
same,normalized growth,"locus YBR229C, strain ROT2, hits give low values",1.01
same,normalized growth,"locus YBR231C, strain swc5, hits give low values",1
same,normalized growth,"locus YBR279W, strain paf1, hits give low values",1.06
same,normalized growth,"locus YCL011C, strain gbp2, hits give low values",0.936
same,normalized growth,"locus YCL016C, strain dcc1, hits give low values",0.926
same,normalized growth,"locus YCL029C, strain bik1, hits give low values",1.03
same,normalized growth,"locus YCL061C, strain MRC1, hits give low values",1
same,normalized growth,"locus YCL069W, strain vba3, hits give low values",0.997
same,normalized growth,"locus YCR088W, strain abp1, hits give low values",1.03
same,normalized growth,"locus YDL005C, strain med2, hits give low values",0.99
same,normalized growth,"locus YDL035C, strain GPR1, hits give low values",0.956
same,normalized growth,"locus YDL040C, strain nat1, hits give low values",0.986
same,normalized growth,"locus YDL074C, strain BRE1, hits give low values",0.926
same,normalized growth,"locus YDL101C, strain DUN1, hits give low values",0.992
same,normalized growth,"locus YDL185W, strain tfp1, hits give low values",1.02
same,normalized growth,"locus YDL192W, strain arf1, hits give low values",1.02
same,normalized growth,"locus YDR001C, strain nth1, hits give low values",1.01
same,normalized growth,"locus YDR069C, strain doa4, hits give low values",0.991
same,normalized growth,"locus YDR101C, strain arx1, hits give low values",1
same,normalized growth,"locus YDR137W, strain rgp1, hits give low values",0.853
same,normalized growth,"locus YDR159W, strain sac3, hits give low values",0.984
same,normalized growth,"locus YDR162C, strain NBP2, hits give low values",0.966
same,normalized growth,"locus YDR195W, strain ref2",1.13
same,normalized growth,"locus YDR297W, strain sur2, hits give low values",0.966
same,normalized growth,"locus YDR318W, strain mcm21, hits give low values",1
same,normalized growth,"locus YDR334W, strain swr1, hits give low values",1.04
same,normalized growth,"locus YDR335W, strain msn5, hits give low values",1
same,normalized growth,"locus YDR388W, hits give low values",1.01
same,normalized growth,"locus YDR392W, strain spt3, hits give low values",0.762
same,normalized growth,"locus YDR502C, strain sam2, hits give low values",1
same,normalized growth,"locus YEL003W, strain gim4, hits give low values",0.981
same,normalized growth,"locus YEL037C, strain rad23, hits give low values",1.02
same,normalized growth,"locus YEL061C, strain CIN8 (second series), hits give low values",1.03
same,normalized growth,"locus YEL061C, strain CIN8, hits give low values",1
same,normalized growth,"locus YER015W, strain faa2, hits give low values",0.982
same,normalized growth,"locus YER016W, strain bim1, hits give low values",0.986
same,normalized growth,"locus YER110C, hits give low values",1.11 [resistant] (active)
same,normalized growth,"locus YER111C, strain swi4, hits give low values",1.02
same,normalized growth,"locus YER155C, strain BEM2 (second series), hits give low values",1.07
same,normalized growth,"locus YER155C, strain BEM2, hits give low values",1
same,normalized growth,"locus YER167W, strain BCK2, hits give low values",0.966
same,normalized growth,"locus YFR010W, strain ubp6, hits give low values",1.01
same,normalized growth,"locus YGL078C, strain dbp3, hits give low values",1.01
same,normalized growth,"locus YGL086W, strain mad1, hits give low values",0.993
same,normalized growth,"locus YGL167C, strain pmr1, hits give low values",0.97
same,normalized growth,"locus YGL173C, strain kem1, hits give low values",0.98
same,normalized growth,"locus YGL227W, strain vid30, hits give low values",1.01
same,normalized growth,"locus YGL240W, strain doc1, hits give low values",0.999
same,normalized growth,"locus YGL248W, strain PDE1, hits give low values",0.993
same,normalized growth,"locus YGL253W, strain hxk2, hits give low values",0.964
same,normalized growth,"locus YGR135W, strain pre9, hits give low values",0.996
same,normalized growth,"locus YGR229C, strain SMI1, hits give low values",0.924
same,normalized growth,"locus YGR252W, strain gcn5, hits give low values",0.914
same,normalized growth,"locus YHR013C, strain ard1, hits give low values",1
same,normalized growth,"locus YHR027C, strain rpn1, hits give low values",0.975
same,normalized growth,"locus YHR030C, strain SLT2, hits give low values",1.01 and 0.915
same,normalized growth,"locus YHR079C, strain IRE1 (second series), hits give low values",1.02
same,normalized growth,"locus YHR079C, strain IRE1, hits give low values",0.95
same,normalized growth,"locus YHR094C, strain hxt1, hits give low values",1.02
same,normalized growth,"locus YHR129C, strain ARP1, hits give low values",1.01
same,normalized growth,"locus YHR142W, strain chs7, hits give low values",0.972
same,normalized growth,"locus YHR200W, strain rpn10, hits give low values",0.996
same,normalized growth,"locus YIL066C, strain RNR3, hits give low values",0.968
same,normalized growth,"locus YIL073C, strain SPO22, hits give low values",1.04
same,normalized growth,"locus YIL125W, strain kgd1, hits give low values",1.01
same,normalized growth,"locus YIR030C, strain dcg1, hits give low values",1.02
same,normalized growth,"locus YJL092W, strain hpr5, hits give low values",1.01
same,normalized growth,"locus YJL095W, strain BCK1 (second series), hits give low values",0.967
same,normalized growth,"locus YJL095W, strain BCK1, hits give low values",0.958 and 0.936
same,normalized growth,"locus YJL115W, strain asf1, hits give low values",1.02
same,normalized growth,"locus YJL129C, strain trk1, hits give low values",0.901
same,normalized growth,"locus YJL134W, strain LCB3, hits give low values",1.01
same,normalized growth,"locus YJL154C, strain vps35, hits give low values",1
same,normalized growth,"locus YJL164C, strain tpk1, hits give low values",0.917 (active)
same,normalized growth,"locus YJL166W, strain qcr8, hits give low values",0.932
same,normalized growth,"locus YJL168C, strain set2, hits give low values",1.04
same,normalized growth,"locus YJL187C, strain SWE1 (second series), hits give low values",0.982
same,normalized growth,"locus YJL187C, strain SWE1, hits give low values",0.993
same,normalized growth,"locus YJR043C, strain POL32, hits give low values",0.973
same,normalized growth,"locus YJR066W, strain TOR1, hits give low values",0.851
same,normalized growth,"locus YJR075W, strain HOC1, hits give low values",0.983
same,normalized growth,"locus YKL009W, strain mrt4, hits give low values",1.03
same,normalized growth,"locus YKL068W, hits give low values",1
same,normalized growth,"locus YKL085W, strain MDH1 (second series), hits give low values",1
same,normalized growth,"locus YKL085W, strain MDH1, hits give low values",1
same,normalized growth,"locus YKL160W, strain elf1, hits give low values",0.95
same,normalized growth,"locus YKL190W, strain CNB1, hits give low values",1
same,normalized growth,"locus YKR001C, strain vps1, hits give low values",0.947
same,normalized growth,"locus YKR026C, strain gcn3, hits give low values",1
same,normalized growth,"locus YKR091W, strain srl3, hits give low values",0.991
same,normalized growth,"locus YLL001W, strain dnm1, hits give low values",0.983
same,normalized growth,"locus YLL026W, hits give low values",0.976
same,normalized growth,"locus YLL041C, strain sdh2, hits give low values",0.99
same,normalized growth,"locus YLR027C, strain aat2, hits give low values",0.978
same,normalized growth,"locus YLR039C, strain RIC1, hits give low values",0.936
same,normalized growth,"locus YLR058C, strain SHM2, hits give low values",1.01
same,normalized growth,"locus YLR102C, strain apc9, hits give low values",1.02
same,normalized growth,"locus YLR113W, strain HOG1, hits give low values",0.968
same,normalized growth,"locus YLR221C, strain rsa3, hits give low values",0.921
same,normalized growth,"locus YLR258W, strain gsy2, hits give low values",0.958
same,normalized growth,"locus YLR262C, strain YPT6 (second series), hits give low values",0.83 (active)
same,normalized growth,"locus YLR262C, strain YPT6, hits give low values",0.99
same,normalized growth,"locus YLR268W, strain sec22, hits give low values",0.978
same,normalized growth,"locus YLR320W, strain mms22, hits give low values",0.891
same,normalized growth,"locus YLR330W, strain CHS5, hits give low values",1.02
same,normalized growth,"locus YLR342W, strain FKS1 (second series), hits give low values",1.02
same,normalized growth,"locus YLR342W, strain FKS1, hits give low values",1.01
same,normalized growth,"locus YLR357W, strain rsc2, hits give low values",1.09
same,normalized growth,"locus YLR370C, strain arc18, hits give low values",0.975
same,normalized growth,"locus YLR371W, strain rom2, hits give low values",1.02
same,normalized growth,"locus YLR384C, strain iki3, hits give low values",1.03
same,normalized growth,"locus YLR418C, strain cdc73, hits give low values",0.917
same,normalized growth,"locus YML016C, strain PPZ1, hits give low values",1.01
same,normalized growth,"locus YML032C, strain rad52, hits give low values",1.01
same,normalized growth,"locus YML120C, strain ndi1, hits give low values",0.95
same,normalized growth,"locus YML124C, strain tub3, hits give low values",1.01
same,normalized growth,"locus YMR058W, strain fet3, hits give low values",0.994
same,normalized growth,"locus YMR078C, strain ctf18, hits give low values",1.01
same,normalized growth,"locus YMR125W, strain sto1, hits give low values",1.05
same,normalized growth,"locus YMR129W, hits give low values",1
same,normalized growth,"locus YMR205C, strain PFK2, hits give low values",0.929
same,normalized growth,"locus YMR223W, strain ubp8, hits give low values",1
same,normalized growth,"locus YMR231W, strain pep5, hits give low values",0.983
same,normalized growth,"locus YMR307W, strain GAS1, hits give low values",1
same,normalized growth,"locus YNL067W, strain RPL9B, hits give low values",0.987
same,normalized growth,"locus YNL071W, strain lat1, hits give low values",0.894 (active)
same,normalized growth,"locus YNL128W, strain TEP1, hits give low values",0.995
same,normalized growth,"locus YNL183C, strain NPR1, hits give low values",0.886
same,normalized growth,"locus YNL209W, strain ssb2, hits give low values",0.979
same,normalized growth,"locus YNL233W, strain BNI4, hits give low values",0.976
same,normalized growth,"locus YNL248C, strain rpa49, hits give low values",1.06
same,normalized growth,"locus YNL250W, strain rad50, hits give low values",1.02
same,normalized growth,"locus YNL271C, strain bni1, hits give low values",1.02
same,normalized growth,"locus YNL298W, strain CLA4, hits give low values",1.01
same,normalized growth,"locus YNL307C, strain MCK1, hits give low values",0.962
same,normalized growth,"locus YNL322C, strain KRE1 (second series), hits give low values",0.991
same,normalized growth,"locus YNL322C, strain KRE1, hits give low values",1
same,normalized growth,"locus YNR049C, strain mso1, hits give low values",1.01
same,normalized growth,"locus YNR052C, strain pop2, hits give low values",1.01
same,normalized growth,"locus YOL006C, strain TOP1, hits give low values",0.944
same,normalized growth,"locus YOL012C, strain htz1",0.818
same,normalized growth,"locus YOL147C, strain pex11, hits give low values",1.03
same,normalized growth,"locus YOR001W, strain rrp6, hits give low values",0.967
same,normalized growth,"locus YOR061W, strain CKA2, hits give low values",1
same,normalized growth,"locus YOR069W, strain VPS5, hits give low values",1
same,normalized growth,"locus YOR070C, strain gyp1, hits give low values",0.961
same,normalized growth,"locus YOR080W, strain dia2, hits give low values",0.994
same,normalized growth,"locus YOR083W, strain WHI5, hits give low values",0.969
same,normalized growth,"locus YOR106W, strain vam3, hits give low values",0.974
same,normalized growth,"locus YOR136W, strain idh2, hits give low values",1.01
same,normalized growth,"locus YOR144C, strain elg1, hits give low values",1
same,normalized growth,"locus YOR184W, strain ser1, hits give low values",0.952
same,normalized growth,"locus YOR231W, strain MKK1, hits give low values",0.94
same,normalized growth,"locus YOR265W, strain rbl2, hits give low values",0.973
same,normalized growth,"locus YOR270C, strain vph1, hits give low values",0.853
same,normalized growth,"locus YOR290C, strain snf2, hits give low values",0.985
same,normalized growth,"locus YOR316C, strain cot1, hits give low values",1.01
same,normalized growth,"locus YPL051W, strain arl3, hits give low values",0.963
same,normalized growth,"locus YPL055C, strain LGE1, hits give low values",0.942
same,normalized growth,"locus YPL078C, strain atp4, hits give low values",1.03
same,normalized growth,"locus YPL106C, strain sse1, hits give low values",0.977
same,normalized growth,"locus YPL240C, strain hsp82, hits give low values",0.975
same,normalized growth,"locus YPL241C, strain CIN2, hits give low values",1.01
same,normalized growth,"locus YPL256C, strain CLN2, hits give low values",0.942
same,normalized growth,"locus YPR119W, strain clb2, hits give low values",1.01
same,normalized growth,"locus YPR141C, strain kar3, hits give low values",1.04
same,normalized growth,"locus YPR163C, strain tif3, hits give low values",0.933
same,normalized growth,"locus YPR167C, strain met16, hits give low values",1
same,normalized growth,"strain wtn01, hits give low values",1.03
